The text below walks through data of PubChem BioAssay (NCI).

Common to all, as to assay: NCI-60 one-dose screen, 48 h (100 = growth as untreated, 0 = no growth, -100 = all killed)
Details in all cases: 10 µM unless noted

The test system of experiment [1] is NCI-H23 lung.
Experiment [2] deals with NCI-H226 lung.
In experiment [3] the test system is NCI-H322M lung.
Experiment [4] concerns HOP-62 NSCLC.
Experiment [5] deals with NCI-H460 lung.
Experiment [6] has as its system NCI-H522 lung.
Experiment [7] deals with A549/ATCC NSCLC.
Experiment [8] deals with 786-0 renal.
Experiment [9] concerns COLO 205 colon.
The test system of experiment [10] is DU-145 prostate.
Experiment [11] has as its system K-562 leukemia.
Experiment [12] has as its system MALME-3M melanoma.
The subject of experiment [13] is MDA-MB-231 breast.
Experiment [14] deals with RXF 393 renal.
The subject of experiment [15] is SF-268 CNS.
Experiment [16] relates to SF-295 CNS.
Experiment [17] has as its system SF-539 CNS.
Experiment [18] deals with UACC-257 melanoma.
Experiment [19] has as its system M14 melanoma.

The panel holds about 83,000 compounds, 20% with a hit somewhere; the sample as a whole holds those more often.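 Percent growth is the endpoint: 0 to 100 indicates growth inhibition (40 means 60% inhibition), 0 means no net growth, and negative values indicate cell death.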 A number with no mark means an inactive call. Active and inactive are the calls of the source. Rule for the calls: active = growth percent below 10; inactive = the rest.

Regarding `CN1CCN(Cc2ccc(NC(=O)c3cncc(C#Cc4cnc5ccc(NCCCO)nn45)c3)cc2C(F)(F)F)CC1`, the growth in [1] was -52% (active); in experiment [2], -10.1% (active); in [3], 3.42% (active); in experiment [4], -36.8% (active); in experiment [5] it was -85.6% (active); in [6] it was -77.2% (active). The growth in experiment [7] was 5.6% (active); in experiment [8] it was -58.9% (active); in [9], -78% (active); in experiment [10], -16.5% (active); in [11] it was 0.484% (active); in experiment [12] it was -56.1% (active). Moreover, the growth in [13] is 12.2%; in experiment [14], -89% (active); in [15] it was -44.4% (active); in [16], -12.1% (active); in [17] it was -78.1% (active); in experiment [18], -43.8% (active). In addition, the growth in [19] is -91% (active).

In the case of `N/C(=N\C(N)=N\c1nc2ccccc2s1)c1cccc(F)c1`, the growth in [1] is 76.5% [5 µM]; in experiment [2], 90.8% [5 µM]; in [3], 92.6% [5 µM]; in [4], 81.1% [5 µM]; in experiment [5], 88.7% [5 µM]; in experiment [6], 94.5% [5 µM]. For the same compound, the growth is 75.9% [5 µM] in experiment [7]; 107% [5 µM] in experiment [8]; 106% [5 µM] in [9]; 104% [5 µM] in experiment [10]; 89.2% [5 µM] in [11]; 91.5% [5 µM] in experiment [12]. Besides, the growth is 78.7% [5 µM] in [13]; 122% [5 µM] in experiment [14]; 99.1% [5 µM] in [15]; 87.8% [5 µM] in experiment [16]; 100% [5 µM] in experiment [17]; 104% [5 µM] in experiment [18]. The growth in [19] was 98.4% [5 µM].

As for `COc1cc(OC)c(S(N)(=O)=O)cc1C(=O)/C=C/c1ccc(C)cc1`, the growth in experiment [1] was 8.61% (active); in experiment [2] it was -2.47% (active); in experiment [3], 34.6%; in experiment [4], 11.9%; in experiment [5], -3.51% (active); in experiment [6], 11%. In addition, the growth was 22.5% in experiment [7]; 19.9% in experiment [8]; 17% in experiment [9]; 1.29% (active) in experiment [10]; 7.24% (active) in experiment [11]; 72.9% in experiment [12]. Moreover, the growth is 14.2% in experiment [13]; -28.2% (active) in experiment [14]; 31.6% in experiment [15]; 23.6% in [16]; 1.82% (active) in experiment [17]; 81% in [18]. The growth in experiment [19] was 41.5%.

On to `CN1CCC(n2cc(Nc3ncc4c(=O)n(-c5c(Cl)cccc5Cl)cc(Br)c4n3)cn2)CC1`, for which the growth is 8.53% (active) in [1]; 33.9% in experiment [2]; 41.9% in experiment [3]; 28% in experiment [4]; 1.23% (active) in [5]; -8.22% (active) in experiment [6]. Also, the growth in experiment [7] is 36.2%; in [8], 20.5%; in [9], 22.5%; in experiment [10] it was 23.1%; in experiment [11], 6.48% (active); in experiment [12] it was 69.5%. The growth in experiment [13] is 22%; in [14], -58.3% (active); in experiment [15], 39.7%; in [16] it was 42.4%; in [17], 5.25% (active); in experiment [18] it was 82.1%. The growth in experiment [19] was 35%.

In the case of `c1n[nH]cc1-c1nc2ccc3[nH]ncc3c2c2c1CCCC2`, the growth in experiment [1] is 19%; in experiment [2], 29.1%; in experiment [3], 31.1%; in experiment [4] it was 14.7%; in [5], 9.2% (active); in [6], 2.99% (active). Besides, the growth in [7] is 15.7%; in experiment [8], 16.9%; in experiment [9], 8.98% (active); in experiment [10], 20.4%; in [11], 33.9%; in [12], 11.5%. Further, the growth is 49.1% in experiment [13]; -51.4% (active) in experiment [14]; 27% in [15]; 29.5% in [16]; 11% in experiment [17]; 37.1% in [18]. Also, the growth in [19] is 7.13% (active).

As for `O=C(Nc1nc2ccc([N+](=O)[O-])cc2s1)Nc1ccccc1Br`, the growth in experiment [1] was 9.86% (active); in [2], 38.4%; in experiment [3] it was 27.6%; in experiment [4], 91.2%; in experiment [5], 27.4%; in experiment [6], 26.5%. The growth in experiment [7] is 49.4%; in [8], 70%; in experiment [9], 55.3%; in experiment [10], 46.5%; in experiment [11], 20.7%; in experiment [12] it was 14.6%. Besides, the growth is 72.7% in experiment [13]; 62.2% in experiment [14]; 38.3% in [15]; 38.1% in [16]; 39.9% in [17]; 30.4% in experiment [18]. The growth in [19] is 54.5%.

With `CCOC(=O)c1c(Nc2ccccc2)nn2c(-c3ccc(Cl)cc3)ccnc12`, the growth in [1] is 73.4%; in experiment [2] it was 58.6%; in [3], 86.5%; in experiment [4], 56.7%; in experiment [5], 44.1%; in experiment [6] it was 79.7%. Further, the growth was 70.4% in experiment [7]; 64.7% in [8]; 82.1% in experiment [9]; 79.5% in [10]; 81.1% in experiment [11]; 84% in experiment [12]. Moreover, the growth is 75.4% in [13]; -10.6% (active) in experiment [14]; 77% in experiment [15]; 77.5% in [16]; 71.7% in experiment [17]; 104% in experiment [18]. Moreover, the growth in experiment [19] is 96.5%.

For the compound `C#CC(=O)N(c1ccc(OC)cc1OC)C(C(=O)NCC(=O)OCC)c1cccs1` (centres undefined), the growth in experiment [1] was -54.7% (active); in experiment [2], 93.3%; in experiment [3], 94.4%; in experiment [4] it was 102%; in experiment [5] it was 82.2%; in experiment [6] it was -72.2% (active). Besides, the growth in experiment [7] was 94.4%; in experiment [8] it was -75.2% (active); in experiment [9] it was 35%; in [10], 33.2%; in [11], 3.23% (active); in [12] it was -61.8% (active). Besides, the growth in [13] was 22.4%; in experiment [14] it was 56.5%; in [15] it was -23.1% (active); in [16] it was -67.9% (active); in experiment [17], -86% (active); in [18] it was 86.6%. Further, in experiment [19], the growth is 80.9%.

On to `Cc1[nH]c(C(=O)Nc2ccccc2OCc2cccc(C(=O)N3CCC[C@@H](N)C3)c2)c(Cl)c1Cl`, for which the growth in [1] was -80.6% (active); in experiment [2] it was -67.4% (active); in [3], -94.3% (active); in experiment [4] it was -60.4% (active); in [5] it was -73.7% (active); in experiment [6], -66.5% (active). In addition, the growth in [7] was -77% (active); in experiment [8], -72.6% (active); in experiment [9], -64% (active); in [10], -89.3% (active); in experiment [11] it was -49.6% (active); in experiment [12] it was -79.1% (active). The growth was -75.8% (active) in [13]; -87.6% (active) in experiment [14]; -66.9% (active) in experiment [15]; -91.7% (active) in experiment [16]; -89.2% (active) in experiment [17]; -72.4% (active) in experiment [18]. Further, the growth in experiment [19] is -85.7% (active).

On to `Nc1ncc(-c2ccc(NS(=O)(=O)c3ccc(Cl)c(Cl)c3)cc2)[nH]1`, for which the growth in [1] was 95.9%; in [2], 87.3%; in experiment [3], 97%; in experiment [4], 113%; in experiment [5], 93.6%; in experiment [6] it was 92.7%. In addition, the growth in experiment [7] was 92.5%; in [8] it was 93.8%; in experiment [9], 109%; in experiment [10] it was 103%; in experiment [11], 89.7%; in experiment [12] it was 85.3%. For the same compound, the growth is 91.2% in experiment [13]; 95.4% in experiment [14]; 75.1% in experiment [15]; 90.8% in experiment [16]; 88.1% in experiment [17]; 87.7% in [18]. In addition, in experiment [19], the growth is 95.5%.

Take `Cc1ccc(C2=Nn3c(nnc3-c3ccccc3)SC2)cc1`: the growth was 36.6% in experiment [1]; 61.2% in experiment [2]; 60.8% in [3]; 27.5% in experiment [4]; 11.1% in [5]; -2.45% (active) in experiment [6]. Moreover, the growth was 44.6% in experiment [7]; 46.8% in experiment [8]; 3.27% (active) in experiment [9]; 22.2% in experiment [10]; 15.7% in experiment [11]; 59.5% in [12]. Besides, the growth in experiment [13] is 51.4%; in experiment [14], -6.84% (active); in experiment [15], 49.5%; in [16] it was 10.4%; in experiment [17], 11.2%; in experiment [18], 55.5%. The growth in experiment [19] was 12.2%.
